In general, inhibition refers to the relative decrease from the control value, in per cent.

Here are results for 14 compounds from ChEMBL document CHEMBL3433997, “St. Jude Leishmania screening dataset” (2016).

The test concerns the target Glucose transporter (Leishmania mexicana) (UniProt O61059). The experiment in a line: ST_JUDE_LEISH: Cytotoxicity at 2uM final concentration against transgenic Leishmania Mexicana promastigotes LmGT2 that are glucose transport deficient and complemented with the L. Mexicana glucose transporter 2. Activity is measured by DNA content using SYBR green in vitro. Type of test: functional.
In the case of `Cc1[nH]c(C)c(C(F)(F)F)c(=O)c1-c1ccc(Oc2ccc(OC(F)(F)F)cc2)cc1`, the inhibition worked out at 0.52%. `O=C(/C=C/c1ccc(Cl)c(Cl)c1)NCCCCCN1CCC(NC(=S)Nc2ccc(F)cc2F)CC1`: the inhibition stood at 14.5%.

As to `Nc1c2c(nc3ccc(NC(=O)CCCc4ccccc4)cc13)CCCC2`, the inhibition came out at 0.12%. On to `Nc1nc(N)c2cc(NS(=O)(=O)c3ccc(-c4ccccc4)cc3)ccc2n1`, for which the inhibition was 3.56%. Regarding `CCNc1cc(C(=O)N[C@@H](Cc2ccccc2)[C@H](O)CNC(C)(C)Cc2cccc(Cl)c2)cc(N2CCCCS2(=O)=O)c1`, the inhibition worked out at 6.82%.

On to `CCNc1cc(C(=O)N[C@@H](Cc2ccccc2)[C@H](O)CNC(C)(C)Cc2ccccc2)cc(N2CCCC2=O)c1`, for which the inhibition amounted to 0.81%. For `O=C(CCc1c[nH]cn1)Nc1ccc(-c2ccc(-c3nc4ccccc4[nH]3)cc2)cc1` the value was 15.2%.

For the compound `CN(C)CCCNc1ncnc2c1[nH]c1ccc(F)cc12`, the inhibition was found to be 7.71%.

`CC1CN(Cc2cccc(-c3ccc(-c4nc5ccccc5[nH]4)cc3)c2)CC(C)O1` (centres undefined): the inhibition was 2.3%. As to `CN(Cc1cccc(F)c1)C1CCCN(c2cc(NC(=O)c3ccccc3)ccn2)C1` (centres undefined), the inhibition worked out at 3.71%. Consider `COC(=O)C(=C(C)C)N1C(=O)[C@@H](NC(=O)OCc2ccccc2)[C@H]1SS[C@@H]1[C@H](NC(=O)OCc2ccccc2)C(=O)N1C(C(=O)OC)=C(C)C`, for which the inhibition was -1.05%. Take `CC(=O)Nc1cccc(C(=O)Nc2cccc(-c3ccc(-c4nc5cccc(C)c5[nH]4)cc3)c2)c1`: the inhibition worked out at 4.99%. As to `Cc1nnnn1-c1ccc(C(=O)N2CCC3(CC2)CN(Cc2ccc(Cl)c(Cl)c2)C(=O)O3)cc1`, the inhibition came out at 6.87%. For the compound `COc1cccc(CN2CCCN(Cc3cccc(NC(=O)c4cc5ccccc5s4)c3)CC2)c1`, the inhibition is 5.23%.
